# Reference: the supplement of paper PMC3342239
# Counter-ions that a name gives are not always drawn.
# Test system: Saccharomyces cerevisiae
# Test: fraction of cells in G1 phase (DNA content, flow cytometry); higher = more cells with unreplicated DNA (G1 delay)
# Settings: temperature: 30 C; YPD; BY4741 PDR5+ SNQ2+; drug added to: actively dividing cells; 4.33 h
# Description: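 S. cerevisiae cultures in YPD at 30°C were treated with each drug of the Enzo FDA-approved library at 20 µg/ml (final µM given per drug). Cells were fixed after 6–7 h (S1) or 6 h (S2), or after 4.33 h for BY4741 (S3), then stained with SYTOX Green. %G1 is the Dean-Jett-Fox G1 peak area divided by the G1+G2/M peak areas, written as a fraction and averaged over at least two independent experiments. DMSO reference: mean ~0.49; >0.60 is called High G1 and <0.3876 Low G1. Scale: lower means mitotic delay.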
row,SMILES,fraction of cells in G1 phase
1,C#C[C@]1(O)CC[C@H]2[C@@H]3CCC4=CC(=O)CCC4=C3C=C[C@@]21CC [Gestrinone] (64.8457 µM),0.423

# Same assay, conditions: temperature: 30 C; YPD; JTY2953 pdr5 snq2 (sensitized); drug added to: actively dividing cells; 6 h
row,SMILES,fraction of cells in G1 phase
1,C#C[C@]1(O)CC[C@H]2[C@@H]3CCC4=CC(=O)CCC4=C3C=C[C@@]21CC [Gestrinone] (64.8457 µM),0.736
2,O=c1[nH]c2ccccc2n1C1CCN(CCCC(c2ccc(F)cc2)c2ccc(F)cc2)CC1 [Pimozide] (43.3313 µM),0.344

# Same assay, conditions: temperature: 30 C; YPD; JTY2953 pdr5 snq2 (sensitized); drug added to: cultures diluted from stationary phase; 6-7 h
row,SMILES,fraction of cells in G1 phase
1,CC[C@@H](CO)NC(=O)[C@@H]1C=C2c3cccc4c3c(cn4C)C[C@H]2N(C)C1 [Methysergide] (56.5822 µM),0.48
2,CN(C)C(=O)Oc1cccc([N+](C)(C)C)c1 [Neostigmine Br] (89.5666 µM),0.485
3,C=C1C[C@@H]2[C@H](CC[C@]3(C)C(=O)CC[C@@H]23)[C@@]2(C)C=CC(=O)C=C12 [Exemestane] (67.4764 µM),0.567
4,O=C1CC[C@@]2(O)[C@H]3Cc4ccc(O)c5c4[C@@]2(CCN3CC2CC2)[C@H]1O5 [Naltrexone HCl] (58.5805 µM),0.509
5,C#C[C@]1(O)CC[C@H]2[C@@H]3CCC4=CC(=O)CCC4=C3C=C[C@@]21CC [Gestrinone] (64.8457 µM),0.609
6,N[C@@H](Cc1ccc(N(CCCl)CCCl)cc1)C(=O)O [Melphalan] (65.5294 µM),0.45
7,Cc1cccc(C)c1NC1=NCCCS1 [Xylazine HCl] (90.7693 µM),0.506
8,COc1ccc(C(=O)c2c(C)n(CCN3CCOCC3)c3ccccc23)cc1 [Pravadoline] (52.8436 µM),0.594
9,O=c1[nH]c2ccccc2n1C1CCN(CCCC(c2ccc(F)cc2)c2ccc(F)cc2)CC1 [Pimozide] (43.3313 µM),0.85
10,CCCN1C[C@H](CSC)C[C@@H]2c3cccc4[nH]cc(c34)C[C@H]21 [Pergolide mesylate] (63.5937 µM),0.489
11,CC(=O)O[C@H]1C[C@@H]2CC[C@@H]3[C@H](CCC4(C)[C@H]3C[C@H]([N+]3(C)CCCCC3)[C@@H]4OC(C)=O)C2(C)C[C@@H]1[N+]1(C)CCCCC1 (stereo not given in full) [Pancuronium Br] (34.9114 µM),0.487
12,CN1[C@@H]2C[C@@H](OC(=O)[C@H](CO)c3ccccc3)C[C@H]1[C@@H]1O[C@@H]12 [Scopolamine HBr] (65.928 µM),0.464
13,C=CCN1CC[C@]23CCCC[C@H]2[C@H]1Cc1ccc(O)cc13 [Levallorphan tartrate] (70.5673 µM),0.476
14,C#C[C@]1(O)CC[C@H]2[C@@H]3CCC4=CC(=O)CC[C@]4(C)[C@H]3CC[C@@]21C [Ethisterone] (64.009 µM),0.462
15,CNC(=O)Oc1ccc2c(c1)[C@]1(C)CCN(C)[C@@H]1N2C [Physostigmine sulfate] (72.6339 µM),0.472
16,N[C@@H]1C[C@H]1c1ccccc1.N[C@H]1C[C@@H]1c1ccccc1 [Tranylcypromine] (150.156 µM),0.531
17,CC(C)c1cccc(C(C)C)c1O [Propofol] (112.185 µM),0.511
18,C[C@@H]1O[C@@H](O[C@H]2C[C@@H](O)[C@]3(CO)[C@H]4[C@H](O)C[C@]5(C)[C@@H](C6=CC(=O)OC6)CC[C@]5(O)[C@@H]4CC[C@]3(O)C2)[C@H](O)[C@H](O)[C@H]1O [Ouabain] (27.4424 µM),0.521
19,CC(C)(C)NCC(O)c1cc(Cl)c(N)c(Cl)c1 (stereo not given) [Clenbuterol] (72.1511 µM),0.498

row,SMILES,fraction of cells in G1 phase
1,C=CCN1CC[C@]23c4c5ccc(O)c4O[C@H]2/C(=N/N=C2\CC[C@@]4(O)[C@H]6Cc7ccc(O)c8c7[C@@]4(CCN6CC=C)[C@H]2O8)CC[C@@]3(O)[C@H]1C5 [Naloxonazine 2HCl] (30.7323 µM),0.456
2,CN(C)C(=O)Oc1cc(OC(=O)N(C)C)cc(C(O)CNC(C)(C)C)c1 (stereo not given) [Bambuterol] (54.4293 µM),0.518
3,CCN(C)C(=O)Oc1cccc([C@H](C)N(C)C)c1 [Rivastigmine] (79.8902 µM),0.504
4,CN(C)[C@@H]1C(=O)C(C(N)=O)=C(O)[C@@]2(O)C(=O)C3=C(O)c4c(O)cccc4[C@@](C)(O)[C@H]3C[C@@H]12 [Tetracycline] (44.9999 µM),0.471
5,Oc1ccc2c3c1O[C@H]1[C@@H](O)CC[C@@]4(O)[C@@H](C2)N(CC2CCC2)CC[C@]314 [Nalbuphine HCl] (55.9513 µM),0.469
6,C=CCN1C[C@H](C(=O)N(CCCN(C)C)C(=O)NCC)C[C@@H]2c3cccc4[nH]cc(c34)C[C@H]21 [Cabergoline] (44.2853 µM),0.496
7,COc1ccc2c(c1)[nH]c1c(C)nccc12 [Harmine] (94.227 µM),0.474
8,CN1C[C@H](C(=O)N[C@]2(C)O[C@@]3(O)[C@@H]4CCCN4C(=O)[C@H](Cc4ccccc4)N3C2=O)C=C2c3cccc4[nH]cc(c34)C[C@H]21 [Ergotamine D-tartrate] (34.3833 µM),0.499
9,CC(CCc1ccccc1)NC(C)C(O)c1ccc(O)cc1 (stereo not given) [Buphenine] (59.5415 µM),0.512
10,Cc1c(N)nc(C(CC(N)=O)NCC(N)C(N)=O)nc1C(=O)NC(C(=O)NC(C)C(O)C(C)C(=O)NC(C(=O)NCCc1nc(-c2nc(C(=O)NCCC[S+](C)C)cs2)cs1)C(C)O)C(O[C@@H]1O[C@@H](CO)[C@@H](O)[C@H](O)[C@@H]1O[C@H]1O[C@H](CO)[C@@H](O)[C@H](OC(N)=O)[C@@H]1O)c1cnc[nH]1 (stereo not given in full) [Bleomycin sulfate] (14.1285 µM),0.924
11,CCC1(c2ccc(N)cc2)CCC(=O)NC1=O (racemic) [Dl-aminoglutethimide] (86.1012 µM),0.476
12,O=c1[nH]c2ccccc2n1CCCN1CCC(n2c(=O)[nH]c3cc(Cl)ccc32)CC1 [Domperidone] (46.957 µM),0.505
13,CC[C@@H](C(N)=O)N1CCCC1=O [Levetiracetam] (117.5 µM),0.529
14,CC(C)C[C@H]1C(=O)N2CCC[C@H]2[C@]2(O)O[C@](NC(=O)[C@@H]3C=C4c5cccc6[nH]c(Br)c(c56)C[C@H]4N(C)C3)(C(C)C)C(=O)N12 [Bromocriptine mesylate] (30.5525 µM),0.529
15,COc1ccc2c(c1)[C@]13CCCC[C@@H]1[C@H](C2)N(C)CC3 [Dextromethorphan HBr] (73.6903 µM),0.503
16,CC(C)(C)NCC(O)c1ccccc1Cl (stereo not given) [Tulobuterol] (87.8208 µM),0.493
17,CN1C[C@@H](NS(=O)(=O)N(C)C)C[C@@H]2c3cccc4c3c(cn4C)C[C@H]21 [Mesulergine HCl] (55.1728 µM),0.547
18,O=P1(N(CCCl)CCCl)NCCCO1 (stereo not given) [Cyclophosphamide monohydrate] (76.6021 µM),0.501
